Screening results as filed in PubChem BioAssay.
CYP2C9 activ – activators of human CYP2C9; activation factor at 5 µM; recombinant CYP2C9, luciferin-H conversion, luminescence; hits give high values; factor 1 = untreated enzyme, 0 = blocked; 96,000 tested, 1.4% active;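 active means activation factor of 2 or more for CYP2C9 at a 5 µM dose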;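 further: 0 = sulfaphenazole-blocked wells and 1 = vehicle-only wells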
sEH activator – activators of human soluble epoxide hydrolase; purified human sEH enzymatic activity, activator screen; activation, % at 2 µM; 91,000 tested, 0.04% active; AID 717; in the data active means activation above about 37%
sEH inh – inhibitors of human soluble epoxide hydrolase; recombinant human sEH enzymatic activity assay; inhibition, % at 2 µM; 91,000 tested, 0.34% active; AID 707; in the data active means inhibition above about 80%
CYP2C19 inh – human CYP2C19 inhibition | P33261 | CYP2C19 Supersomes, luciferin-H EGE luminescence, 30 min | inhibition, % at 5 µM | 96,000 tested, 21% active | AID 778;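 active means CYP2C19 inhibition above a set limit at 5 µM in the primary screen, cut at about 50% in these data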;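 further: plate controls were negative control wells for no effect and 2.5 mM tranylcypromine positive control for full effect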
Target sequence (P33261 whole entry, looked up): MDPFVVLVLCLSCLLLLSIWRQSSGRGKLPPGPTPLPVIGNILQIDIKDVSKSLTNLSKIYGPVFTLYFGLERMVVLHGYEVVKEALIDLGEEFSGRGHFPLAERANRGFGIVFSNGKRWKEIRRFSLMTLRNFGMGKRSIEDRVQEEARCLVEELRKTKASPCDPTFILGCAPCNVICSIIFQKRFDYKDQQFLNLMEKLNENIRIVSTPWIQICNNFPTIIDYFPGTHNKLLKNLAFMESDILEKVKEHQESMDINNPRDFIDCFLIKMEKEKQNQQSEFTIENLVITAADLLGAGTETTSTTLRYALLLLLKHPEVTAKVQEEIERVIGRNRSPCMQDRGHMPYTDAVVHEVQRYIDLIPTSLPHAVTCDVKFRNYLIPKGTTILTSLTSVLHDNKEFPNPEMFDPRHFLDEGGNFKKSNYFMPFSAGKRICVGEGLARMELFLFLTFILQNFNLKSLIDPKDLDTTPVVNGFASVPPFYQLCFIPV
CYP2C19 activ – cytochrome P450 2C19 (human) activation; activation factor at 5 µM; 96,000 tested, under 10 active; AID 1025; P33261; recombinant CYP2C19, luciferin-H EGE luminescence; hits give high values; 0 = fully inhibited enzyme, 1 = untreated enzyme;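 active means activation factor of at least 2 at 5 µM in the primary screen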;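 further: 0 = wells with 2.5 mM tranylcypromine and 1 = vehicle-only wells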
CYP2C9 inh – blocks human cytochrome P450 2C9 | 96,000 tested, 20% active | CYP2C9 Supersomes, luciferin-H conversion, luminescence | inhibition, % at 5 µM | AID 777;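 active means blocking of liver enzyme CYP2C9 beyond about 50% at 5 µM, limit read from the data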
* marks the source's active call; other numbers are inactive results; nt = not tested or not shown. Hits are enriched below; roughly 27% of the tested compounds scored in any of these assays.

SMILES	CYP2C9 activ	sEH activator	sEH inh	CYP2C19 inh	CYP2C19 activ	CYP2C9 inh
O=C(Nc1cccn(Cc2ccccc2)c1=O)NC1CCCCC1	0.7	-13.3	11.9	31.7	0.7	31.4
O=C(O)c1cccc(NC(=O)C2CC(=O)N(Cc3ccccc3)C2)c1 (stereo unspecified)	0.9	-4.2	-1.1	-1.9	1	6.2
O=C(Cn1ncc2c(=O)oc3ccccc3c21)NCCN1CCN(c2ccccc2F)CC1	0.7	nt	nt	4.4	1	34.7
Cn1c(=O)c2cc(S(=O)(=O)NCCC(=O)NCCc3ccc(Cl)cc3)ccc2n(C)c1=O	1.2	-17.6	17.7	11.3	0.9	-23.1
C(=N\n1cnnc1)/c1cn(Cc2ccccc2)c2ccccc12	0.3	nt	nt	84.6*	0.2	65.9*
Cn1ccs/c1=N\S(=O)(=O)c1ccc(F)cc1	1.6	11.9	-10.3	32.7	0.7	-61.7
COc1ccc(S(=O)(=O)NNC(=O)c2csc(-n3nc(C)cc3C(F)(F)F)n2)cc1OC	0.5	-1.3	4.3	14.4	0.9	53.5*
COc1ccc(-n2c(SCC(=O)N3CCN(c4ccccc4)CC3)nc3c(c2=O)SCC3)cc1	0.3	15.7	-16.7	57.0*	0.4	69.7*
CC(NC(=O)Cn1cc(C(=O)C2CC2)c2ccccc21)c1ccccc1 (stereo unspecified)	0.7	-5.6	4.6	59.2*	0.4	30.0
O=C1C2C(C(=O)N1Cc1cccnc1)C1C=CC2C12CC2 (stereo unspecified)	1	-0.7	0.9	65.9*	0.3	-1.0
CCOc1ccccc1C(=O)N1c2ccccc2Sc2ccccc21	0	2.0	-0.5	87.3*	0.1	98.5*
C=CCNC(=O)C(C)Sc1ccc(Cl)cc1 (stereo unspecified)	0.6	1.7	2.1	70.1*	0.3	39.1
O=C(Cn1cc(C(=O)C2CC2)c2ccccc21)NCc1ccc2c(c1)OCO2	0.7	-1.6	1.6	81.4*	0.2	31.5
O=S(=O)(N/N=C1/CCCc2ccccc21)c1ccc(Br)cc1	nt	-2.9	7.9	nt	nt	nt
O=C(c1cccc(C(=O)N2CCN(Cc3ccccc3)CC2)c1)N1CCN(Cc2ccccc2)CC1	0.2	nt	nt	97.0*	0	82.2*
Cc1ccc(-n2c(SCC(=O)N3CCCC3)nc3c(c2=O)SCC3)cc1	1	nt	nt	-16.4	1.2	-1.6
Cc1ccc(CNC(=O)C2CC(c3cccc([N+](=O)[O-])c3)=NO2)o1 (stereo unspecified)	1.2	-17.1	17.8	10.6	0.9	-17.8
CC1CCCCN1c1nnc(NC(=O)Cn2c(=O)oc3ccccc32)s1 (stereo unspecified)	0.4	-4.0	3.1	-6.6	1.1	56.7*
COc1cccc(C(=O)OCCN2C(=O)c3ccccc3C2=O)c1OC	0.7	1.6	-2.0	89.9*	0.1	34.9
COC(=O)c1sc(NC(=O)c2cnccn2)c(C(=O)OC)c1C	nt	6.9	-8.9	nt	nt	nt
CC#CCN(CC#CC)S(=O)(=O)c1ccc(-n2cnnn2)c(OC)c1	0.9	-2.4	2.4	83.8*	0.2	12.9
O=c1oc(-c2ccccc2Cl)nc2ccsc12	0.9	-4.5	4.8	77.4*	0.2	14.5
COc1ccc(CCNC(=O)CCCn2c(SCC#N)nc3ccccc3c2=O)cc1OC	0.4	-21.1	21.5	39.3	0.6	64.6*
COC(=O)Cn1cc(C(=O)C2CC2)c2ccccc21	0.9	-1.4	-0.6	16.8	0.8	6.7
COc1cccc(N2CC(C)Cn3c2nc2c3c(=O)n(CCN3CCOCC3)c(=O)n2C)c1 (stereo unspecified)	1	0.0	-3.0	-6.8	1.1	-0.7
SMILES	CYP2C9 activ	sEH activator	sEH inh	CYP2C19 inh	CYP2C19 activ	CYP2C9 inh
Cc1ccc(OCC(=O)N2CCCCCC2)c(C)c1	1.2	-10.9	6.0	79.8*	0.2	-19.5
O=C(c1cc(-c2ccccc2)nc2ccccc12)N1N=C(C(F)F)CC1(O)C(F)F (stereo unspecified)	0	3.9	-1.7	82.3*	0.2	99.7*
CCOC(=S)N/C(=N\S(=O)(=O)c1ccccc1)c1ccccc1	nt	-0.5	2.9	nt	nt	nt
CCNc1nc(SC(C)C(=O)OC)nc(N2CCOCC2)n1 (stereo unspecified)	0.7	nt	nt	27.3	0.7	33.6
Cc1cccc(N2C(=O)N(c3ccccc3C)C3CS(=O)(=O)CC32)c1 (stereo unspecified)	0.9	14.9	-17.1	27.4	0.7	12.1
Cc1c(N=Cc2ccc(-c3ccc(Cl)cc3)o2)c(=O)n(-c2ccccc2)n1C	0.8	nt	nt	59.1*	0.4	18.4
CC(C)OCCCNC(=O)c1ccc(N(C)S(C)(=O)=O)cc1	nt	6.7	-5.0	nt	nt	nt
CSCCC1NC2(C(=O)Nc3c(Cl)cccc32)[C@@H]2C(=O)N(C3CCCC3)C(=O)[C@H]12 (stereo partly specified)	0.9	8.2	-6.8	20.4	0.8	12.0
Cc1ccc(S(=O)(=O)NCC(=O)OC(C(=O)c2ccccc2)c2ccccc2)cc1 (stereo unspecified)	0.4	5.2	-6.8	47.2	0.5	56.6*
CC12CN(C(=O)c3ccco3)CC(c3ccccc3)(CN(C(=O)c3ccco3)C1)C2=O	nt	9.0	-8.7	nt	nt	nt
CCOc1ccc(N2C(=O)CC(N3CCC(NC(=O)Nc4ccccc4)CC3)C2=O)cc1 (stereo unspecified)	0.4	-35.0	34.5	89.6*	0.1	58.7*
COc1ccc(OC)c(N2Cc3ccccc3C2)c1	nt	10.0	-6.2	nt	nt	nt
COC(=O)c1cccc(Cn2nnc3ccccc3c2=O)c1	0.7	2.8	-2.2	51.4*	0.5	26.2
Cc1cc(C)n(C(=O)CNC(=O)COc2ccccc2)n1	2*	nt	nt	12.7	0.9	-99.9
Cc1ccc(C(=O)CSc2nnc(-c3ccco3)n2CC2CCCO2)cc1 (stereo unspecified)	1	-8.3	8.6	20.7	0.8	2.1
COC(=O)C(CC(C)C)NC(=O)c1ccc(F)cc1 (stereo unspecified)	1	-2.2	1.8	15.3	0.8	2.7
CN(C)S(=O)(=O)c1ccc(C(=O)N(c2ccccn2)c2ccccn2)cc1	0.9	6.1	-8.2	-3.4	1	6.7
CC1CCN(C(=O)CN2C(=O)c3ccccc3S2(=O)=O)CC1	0.9	nt	nt	15.1	0.8	8.8
O=S(=O)(NCc1cccnc1)c1cc(Cl)ccc1Cl	0.6	nt	nt	45.4	0.5	37.5
O=C1c2ccccc2C(Nc2ccc(-c3nc4ccccc4[nH]3)cc2)N1Cc1ccco1 (stereo unspecified)	0.1	-24.3	23.6	73.2*	0.3	86.7*
CCCC(=O)C1C(=O)CC(CC(C)SCC)CC1=O (stereo unspecified)	0.7	10.9	-17.4	16.3	0.8	28.5
CC(C)Cn1nc(NC(=O)C(C)(C)C)c2cc3ccccc3nc21	0.5	nt	nt	35.9	0.6	51.7*
CCCn1c(NCc2cc(OC)ccc2OC)nc2ccccc21	0.7	nt	nt	68.1*	0.3	28.0
O=C(Cc1ccccc1)Nn1cnc2ccccc21	0.6	-15.5	17.2	32.7	0.7	35.5
CCOCCOCCC(C(=O)OCC)P(=O)(c1ccccc1)c1ccccc1 (stereo unspecified)	1.1	1.4	-5.0	-7.1	1.1	-12.5
Cc1cc(Cl)ccc1OCCCC(=O)N1CCOCC1	1.8	19.1	-21.0	98.1*	0	-79.3
